Results filed as inconclusive are left out. Calls of active or inactive are those of the source. Rule for the calls, unless noted: active = hit-call score of the fitted dose curve at least 0.9, where 1 is the maximum; inactive = score below 0.9.
Experiments:
[1] = read-out: Collagen I, COL1A1 (gene 1277); assay: BSK_MyoF_CollagenI: BioMAP Diversity Plus: MyoF Assay for Collagen I Biomarker Activity (AID 2284238); settings: primary human lung fibroblasts
Summary of the method: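 Primary human lung fibroblasts (MyoF system) treated 24 h; Collagen I quantified by ELISA and fitted in positive direction against DMSO. Parallel SRB total-protein staining assessed overt cytotoxicity.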

[2] = read-out: Collagen III, COL3A1 (gene 1281); assay: BSK_MyoF_CollagenIII: BioMAP Diversity Plus: MyoF Assay for Collagen III Biomarker Activity (AID 2284239); settings: primary human lung fibroblasts
Summary of the method: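 Primary human lung fibroblasts (BioMAP MyoF system) exposed 24 h. Collagen III measured by ELISA; positive-direction fit relative to DMSO.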

[3] = CCTE_Mundy_HCI_hNP1_Casp3_7: CCTE's Caspase-Glo 3/7 Assay in human neuroprogenitor cells for Apoptosis, Mundy Lab (AID 2284240)
Summary of the method: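 Luminescent caspase-3/7 readout, 26.5 h post-dose, in human neural progenitor cells from WA09 embryonic stem cells. Cells grew 40–44 h at 37 °C, 5% CO2 before chemical addition. Activity analysed as signal increase over DMSO baseline.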

[4] = CCTE_Mundy_HCI_hNP1_CellTiter: CCTE's Cell Titer-Glo 2 Assay in human neuroprogenitor cells for Viability, Mundy Lab (AID 2284241; active = hit-call score of the fitted dose curve at least 0.9, where 1 is the maximum)
Summary of the method: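 Viability read as luminescent ATP content (CellTiter-Glo, 30 min room temperature) twenty-four hours after dosing, relative to DMSO. Cells: WA09-derived hNP1 neuroprogenitors on poly-L-ornithine/laminin, plated 40 to 44 hours before chemical.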

[5] = read-out: Interleukin 17F (IL17F), IL17F (gene 112744); assay: BSK_BT_xIL17F: BioMAP Diversity Plus: BT Assay for Interleukin 17F (IL17F) Biomarker Activity (AID 2284243); settings: primary human B cells with PBMC
Summary of the method: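 Human PBMC co-cultured with B cells, compound exposure 24 h; secreted IL-17F quantified by Luminex xMAP, referenced to DMSO control. PBMC viability measured in parallel by Alamar Blue reduction.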

[6] = read-out: Actin alpha 1 (ACTA1), ACTA1 (gene 58); assay: BSK_MyoF_ACTA1: BioMAP Diversity Plus: MyoF Assay for Actin alpha 1 (ACTA1) Biomarker Activity (AID 2284244); settings: primary human lung fibroblasts
Summary of the method: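 MyoF fibroblast system (human lung); a-SMA quantified via ELISA at 24 h; DMSO-normalised, gain-of-signal endpoint.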

[7] = read-out: Interleukin 2 (IL2), IL2 (gene 3558); assay: BSK_BT_xIL2: BioMAP Diversity Plus: BT Assay for Interleukin 2 (IL2) Biomarker Activity (AID 2284245); settings: primary human B cells with PBMC
Summary of the method: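 Co-cultures of primary human B cells and PBMC are treated with chemical and sampled at 24 h. IL-2 secretion is quantified by Luminex xMAP, with DMSO-treated wells as baseline.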

Measured: AC50

O=P(O)(O)CCC(F)(F)C(F)(F)C(F)(F)C(F)(F)C(F)(F)C(F)(F)C(F)(F)C(F)(F)F
inactive: [1] | [2] | [3] | [4] | [5] | [6] | [7]

O=C1c2ccc(O)c(O)c2C(=O)c2c(O)ccc(O)c21
inactive: [1] | [2] | [5] | [6] | [7]

C=CC(C)(CCC=C(C)C)OC(C)=O (stereo unspecified)
inactive: [1] | [2] | [5] | [6] | [7]

COc1cccc(O)c1
inactive: [1] | [2] | [5] | [6] | [7]

CC1=NN(c2ccccc2)C(=O)C1
active: [2] 3.97 µM
inactive: [1] | [5] | [6] | [7]

Clc1ccc(Nc2nnc(Cc3ccncc3)c3ccccc23)cc1
inactive: [1] | [2] | [5] | [6] | [7]

O=C(NO)c1ccccc1
inactive: [1] | [2] | [6]
active: [5] 19.2 µM | [7] 19.2 µM

COC1=CC(=O)C[C@@H](C)[C@]12Oc1c(Cl)c(OC)cc(OC)c1C2=O
active: [1] 20 µM | [2] 3.97 µM
inactive: [5] | [6] | [7]

CC(C)(C)c1ccc(O)c(O)c1
inactive: [7]
active: [1] 27.4 µM | [2] 29.2 µM | [5] 26 µM | [6] 29.6 µM

O=C1OC2(c3ccccc31)c1cc(I)c(O)c(I)c1Oc1c2cc(I)c(O)c1I
active: [1] 5.89 µM
inactive: [5] | [6] | [7]

Oc1cc2ccccc2cc1O
inactive: [1] | [2] | [5] | [6] | [7]

CN(C)c1ccc(C(=C2C=CC(=[N+](C)C)C=C2)c2ccccc2)cc1
active: [1] 0.0082 µM | [2] 0.164 µM | [5] 0.49 µM | [6] 1.06 µM | [7] 0.432 µM

O=C(NCc1ncc(C(F)(F)F)cc1Cl)c1c(Cl)cccc1Cl
inactive: [1] | [2] | [6]
active: [5] 21 µM | [7] 32.1 µM

C[C@]12CC[C@@H]3c4ccc(O)cc4CC[C@H]3[C@@H]1C[C@@H](O)[C@@H]2O
inactive: [1] | [2] | [5] | [6] | [7]

COCN(COC)c1nc(N(COC)COC)nc(N(COC)COC)n1
inactive: [1] | [2] | [5] | [6] | [7]

O=S(=O)(O)C(F)(F)C(F)(F)C(F)(F)C(F)(F)C(F)(F)C(F)(F)C(F)(F)C(F)(F)C(F)(F)C(F)(F)F
inactive: [1] | [2] | [5] | [6] | [7]

OCCN1CN(CCO)CN(CCO)C1
active: [5] 20 µM | [7] 31.3 µM
inactive: [1] | [2] | [6]

O=C(O)CCC(F)(F)C(F)(F)C(F)(F)C(F)(F)C(F)(F)F
inactive: [1] | [2] | [5] | [6] | [7]

Cc1ccc(C(=O)c2ccccc2)cc1
active: [6] 20 µM
inactive: [1] | [2] | [5] | [7]

CC[N+](CC)(CC)Cc1ccccc1
inactive: [1] | [2] | [5] | [6] | [7]

NC(=NCCCCCCN=C(N)/N=C(\N)Nc1ccc(Cl)cc1)/N=C(\N)Nc1ccc(Cl)cc1
active: [1] 1.21 µM | [2] 2.24 µM | [5] 5.34 µM | [6] 4.86 µM | [7] 8.05 µM

COc1cc(OC)nc(NC(=O)NS(=O)(=O)Nc2ccccc2C(=O)N(C)C)n1
inactive: [1] | [2] | [5] | [6] | [7]

C=COC(=O)C(C)(C)CCCCCC
inactive: [5] | [7]
active: [1] 34.2 µM | [2] 31.9 µM | [6] 34.3 µM

Source: PubChem BioAssay (EPA / NIEHS)
